# In PubChem BioAssay AID1159580 (chemical genetic matrix, 2015):
# The whole screen tested about 5,500 compounds, of which about 2,000 (36%) were called active. Another 18% or so got no clear call; they are omitted. This is one part of the list. A number with no mark means an inactive call. No stated cut-off is given here; in the data, active means normalized growth mostly below about 0.91 (no sharp cut-off); inconclusive means no clear call, values can overlap the other calls; inactive means mostly above about 0.92.
# Experiment: chemical genetic growth profiling, strain panel (AID 1159580);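 further: tested at 20 µM; growth read once vehicle control cultures reached saturation at 30 °C; 1 = growth at the plate median or of vehicle wells; lower values mean less growth of the strain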
# Settings: growth OD
smiles,measurement,setting,value
COc1ccc2cc3[n+](cc2c1OC)CCc1cc2c(cc1-3)OCO2,normalized growth,"S. cerevisiae deletion strains, locus YNL071W, strain lat1, active compounds read low",0.991
same,normalized growth,"S. cerevisiae deletion strains, locus YNL128W, strain TEP1, active compounds read low",0.518 (active)
same,normalized growth,"S. cerevisiae deletion strains, locus YNL153C, strain GIM3, active compounds read low",0.701 (active)
same,normalized growth,"S. cerevisiae deletion strains, locus YNL183C, strain NPR1, active compounds read low",0.855
same,normalized growth,"S. cerevisiae deletion strains, locus YNL209W, strain ssb2, active compounds read low",0.98
same,normalized growth,"S. cerevisiae deletion strains, locus YNL233W, strain BNI4, active compounds read low",0.593 (active)
same,normalized growth,"S. cerevisiae deletion strains, locus YNL248C, strain rpa49, active compounds read low",0.975
same,normalized growth,"S. cerevisiae deletion strains, locus YNL250W, strain rad50, active compounds read low",0.995
same,normalized growth,"S. cerevisiae deletion strains, locus YNL271C, strain bni1, active compounds read low",0.963
same,normalized growth,"S. cerevisiae deletion strains, locus YNL298W, strain CLA4, active compounds read low",0.971
same,normalized growth,"S. cerevisiae deletion strains, locus YNL307C, strain MCK1, active compounds read low",0.561 (active)
same,normalized growth,"S. cerevisiae deletion strains, locus YNL322C, strain KRE1 (second series), active compounds read low",0.987
same,normalized growth,"S. cerevisiae deletion strains, locus YNL322C, strain KRE1, active compounds read low",0.496 (active)
same,normalized growth,"S. cerevisiae deletion strains, locus YNR049C, strain mso1, active compounds read low",0.998
same,normalized growth,"S. cerevisiae deletion strains, locus YNR052C, strain pop2, active compounds read low",0.671 (active)
same,normalized growth,"S. cerevisiae deletion strains, locus YOL006C, strain TOP1, active compounds read low",0.405 (active)
same,normalized growth,"S. cerevisiae deletion strains, locus YOL012C, strain htz1",2.03 [resistant] (active)
same,normalized growth,"S. cerevisiae deletion strains, locus YOL147C, strain pex11, active compounds read low",0.603 (active)
same,normalized growth,"S. cerevisiae deletion strains, locus YOR001W, strain rrp6, active compounds read low",0.973
same,normalized growth,"S. cerevisiae deletion strains, locus YOR061W, strain CKA2, active compounds read low",0.378 (active)
same,normalized growth,"S. cerevisiae deletion strains, locus YOR069W, strain VPS5, active compounds read low",0.731 (active)
same,normalized growth,"S. cerevisiae deletion strains, locus YOR070C, strain gyp1, active compounds read low",0.984
same,normalized growth,"S. cerevisiae deletion strains, locus YOR080W, strain dia2, active compounds read low",0.992
same,normalized growth,"S. cerevisiae deletion strains, locus YOR083W, strain WHI5, active compounds read low",0.994
same,normalized growth,"S. cerevisiae deletion strains, locus YOR106W, strain vam3, active compounds read low",1.02
same,normalized growth,"S. cerevisiae deletion strains, locus YOR136W, strain idh2, active compounds read low",0.748 (active)
same,normalized growth,"S. cerevisiae deletion strains, locus YOR144C, strain elg1, active compounds read low",0.586 (active)
same,normalized growth,"S. cerevisiae deletion strains, locus YOR184W, strain ser1, active compounds read low",0.333 (active)
same,normalized growth,"S. cerevisiae deletion strains, locus YOR231W, strain MKK1, active compounds read low",0.822 (active)
same,normalized growth,"S. cerevisiae deletion strains, locus YOR265W, strain rbl2, active compounds read low",0.984
same,normalized growth,"S. cerevisiae deletion strains, locus YOR270C, strain vph1, active compounds read low",0.976
same,normalized growth,"S. cerevisiae deletion strains, locus YOR290C, strain snf2, active compounds read low",0.96
same,normalized growth,"S. cerevisiae deletion strains, locus YOR316C, strain cot1, active compounds read low",0.663 (active)
same,normalized growth,"S. cerevisiae deletion strains, locus YPL051W, strain arl3, active compounds read low",0.994
same,normalized growth,"S. cerevisiae deletion strains, locus YPL055C, strain LGE1, active compounds read low",0.525 (active)
same,normalized growth,"S. cerevisiae deletion strains, locus YPL078C, strain atp4, active compounds read low",0.991
same,normalized growth,"S. cerevisiae deletion strains, locus YPL106C, strain sse1, active compounds read low",0.964
same,normalized growth,"S. cerevisiae deletion strains, locus YPL240C, strain hsp82, active compounds read low",1.01
same,normalized growth,"S. cerevisiae deletion strains, locus YPL241C, strain CIN2, active compounds read low",0.558 (active)
same,normalized growth,"S. cerevisiae deletion strains, locus YPL256C, strain CLN2, active compounds read low",0.786 (active)
same,normalized growth,"S. cerevisiae deletion strains, locus YPR119W, strain clb2, active compounds read low",0.804 (active)
same,normalized growth,"S. cerevisiae deletion strains, locus YPR141C, strain kar3, active compounds read low",1.01
same,normalized growth,"S. cerevisiae deletion strains, locus YPR163C, strain tif3, active compounds read low",0.984
same,normalized growth,"S. cerevisiae deletion strains, locus YPR167C, strain met16, active compounds read low",0.622 (active)
same,normalized growth,"S. cerevisiae deletion strains, strain wtn01, active compounds read low",0.305 (active)
same,normalized growth,"S. cerevisiae strains, strain wild type, active compounds read low",0.408 (active)
